In the library only some 11% were active in any assay of this set; here they are far more common.
PI5P4K alpha inh – qHTS for Inhibitors of phosphatidylinositol 5-phosphate 4-kinase (PI5P4K) | 1.2% of 330,000 active | max response, % | AID 652105, 2013 | PI5P4Kalpha enzyme, ADP-Glo luminescence, 60 min; active compounds read low | Phosphatidylinositol 5-phosphate 4-kinase type-2 alpha (Homo sapiens), P48426; active = max response of -50% or lower; inconclusive = between -30% and -50%; inactive = -30% or higher; note: value at the top dose of about 77 µM; % is set by controls: 0 for no effect and ±100 for the full control effect
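PI5P4Kalpha ADP-Glo assay; 5 microM ATP final; 60 min RT reaction; HEPES pH 7.4/EGTA/CHAPS, 5% DMSO; controls lacking substrate or enzyme; luminescent end-point.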
L3MBTL1 inh – qHTS Assay for the Inhibitors of L3MBTL1 | Lethal(3)malignant brain tumor-like protein 1 (Homo sapiens), Q9Y468 | AlphaScreen L3MBTL1–H3K9me1 peptide binding | Potency, µM (series often up to 57.1 µM), without a hit: at the top dose activity, negative = inhibition, hits mostly inhibitors | 0.66% of 230,000 active; note: potency is the fitted concentration of half-maximal effect; % is set by controls: 0 for no effect and ±100 for the full control effect; nearly all actives have a fitted effect of over 60% in size
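First, the protein-peptide complex forms for 30 min at room temperature (L3MBTL1 50 nM, biotinylated H3K9me1 peptide 75 nM). Next, compounds are pin-transferred and incubated 30 min. Finally, AlphaScreen beads are added and read after 30 min.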
JMJD2A Tudor – qHTS Assay for Inhibitors of JMJD2A-Tudor Domain; AID 504339, 2011; Potency, µM (doses to about 114 µM), for the others: at the highest dose activity change, negative = inhibition, usual class: inhibitors; 4.4% of 390,000 active; AlphaScreen JMJD2A-Tudor / H3K4me3 peptide binding; note: potency is the fitted concentration of half-maximal effect; % is set by controls: 0 for no effect and ±100 for the full control effect; nearly all actives have a fitted effect of over 50% in size
Target sequence (O75164 whole entry, looked up, the tested form may be a part): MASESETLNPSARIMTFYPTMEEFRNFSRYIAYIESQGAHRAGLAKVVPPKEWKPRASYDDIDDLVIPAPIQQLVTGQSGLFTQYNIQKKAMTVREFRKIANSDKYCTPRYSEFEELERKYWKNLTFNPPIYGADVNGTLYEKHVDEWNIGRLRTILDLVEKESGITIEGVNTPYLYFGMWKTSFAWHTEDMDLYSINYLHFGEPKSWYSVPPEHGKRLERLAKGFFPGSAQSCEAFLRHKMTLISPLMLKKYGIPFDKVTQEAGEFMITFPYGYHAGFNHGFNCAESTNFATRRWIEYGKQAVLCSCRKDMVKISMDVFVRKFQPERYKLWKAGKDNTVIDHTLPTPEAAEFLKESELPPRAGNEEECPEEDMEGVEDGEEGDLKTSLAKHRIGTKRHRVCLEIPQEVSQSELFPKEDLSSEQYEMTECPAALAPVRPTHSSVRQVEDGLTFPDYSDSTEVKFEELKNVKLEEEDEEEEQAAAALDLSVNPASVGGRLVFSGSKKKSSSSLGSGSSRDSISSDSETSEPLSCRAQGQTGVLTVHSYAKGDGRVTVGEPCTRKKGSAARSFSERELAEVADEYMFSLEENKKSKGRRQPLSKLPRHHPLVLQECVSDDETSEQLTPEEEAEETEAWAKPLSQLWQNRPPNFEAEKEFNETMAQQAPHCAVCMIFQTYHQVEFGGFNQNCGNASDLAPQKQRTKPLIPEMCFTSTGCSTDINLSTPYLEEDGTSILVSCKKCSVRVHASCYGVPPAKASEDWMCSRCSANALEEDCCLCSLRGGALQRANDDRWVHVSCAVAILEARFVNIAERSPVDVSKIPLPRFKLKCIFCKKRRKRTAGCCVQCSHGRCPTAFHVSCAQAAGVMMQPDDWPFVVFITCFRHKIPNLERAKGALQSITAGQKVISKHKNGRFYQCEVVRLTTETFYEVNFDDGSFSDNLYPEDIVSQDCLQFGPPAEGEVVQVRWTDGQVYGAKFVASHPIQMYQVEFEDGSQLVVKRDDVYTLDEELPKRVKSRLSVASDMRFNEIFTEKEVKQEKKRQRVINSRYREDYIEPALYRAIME
HP1b binding inh – HTS for Inhibitors of HP1-beta Chromodomain Interactions with Methylated Histone Tails; Chromobox protein homolog 1 (Homo sapiens), P83916; AlphaScreen HP1-beta / biotin-H3K9me3 peptide binding; Potency, µM (top dose mostly 114 µM), without a hit: top-dose activity change, negative = inhibition, usual class: inhibitors; 0.56% of 390,000 active; note: potency is the fitted concentration of half-maximal effect; nearly all actives have a fitted effect of over 70% in size
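AlphaScreen: HP1-beta (50 nM) preformed 30 min with biotin-H3(1-18)K9me3 peptide (50 nM) in PBS pH 7.4, 0.01% Tween-20. Compound added for 30 min at RT, then streptavidin donor/nickel chelate acceptor beads (10 ug/mL) for 30 min.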
G9a block – qHTS Assay for Inhibitors of Histone Lysine Methyltransferase G9a. G9a H3K9 monomethylation, AlphaScreen, 2 h. AID 504332, 2011. Histone-lysine N-methyltransferase EHMT2 (Homo sapiens), Q96KQ7. Potency, µM (top dose mostly 102 µM), for inactives: top-dose activity, negative = inhibition, actives largely listed as inhibitors. 8.8% of 350,000 active; note: potency is the fitted concentration of half-maximal effect; % is set by controls: 0 for no effect and ±100 for the full control effect; nearly all actives have a fitted effect of over 75% in size
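Chemiluminescent proximity detection of H3K9 monomethylation, read after 10 min bead incubation in the dark. Reaction: 20 nM G9a, 500 nM biotin-H3K9 peptide, 20 uM SAM cofactor, 2 h, room temperature, following 15 min enzyme-compound preincubation.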
BAZ2B inh – qHTS Assay for Inhibitors of BAZ2B. AlphaScreen BAZ2B-H3K14Ac peptide displacement. Potency, µM (series often up to 114 µM), for inactives: at the highest dose activity change, negative = inhibition, actives largely listed as inhibitors. 4.4% of 360,000 active. Bromodomain adjacent to zinc finger domain protein 2B (Homo sapiens), Q9UIF8; note: potency is the fitted concentration of half-maximal effect; % is set by controls: 0 for no effect and ±100 for the full control effect; nearly all actives have a fitted effect of over 60% in size
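Protein-peptide AlphaScreen: BAZ2B 50 nM, b-H3K14Ac 50 nM, 1x PBS pH 7.4 + 0.01% Tween-20. Preincubation 30 min RT; cpd 30 min RT (top 110 uM); beads 20 min RT, light-protected.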
Numbers without * were called inactive; ? = inconclusive; . = no result given; ! = not active in a repeat; [ ] = dose if it differs, or a comment. Unless noted, calls come from the whole dose curve; as a rule, active = well fitted inhibition curve with a large enough effect; inconclusive = small, poorly fitted or top-dose-only effect; inactive = no such curve, though single readings can be large or run the other way.

SMILES	PI5P4K alpha inh	L3MBTL1 inh	JMJD2A Tudor	HP1b binding inh	G9a block	BAZ2B inh
CCOCCOc1cc(NCc2ccccc2)c2ncn(C(C)C)c2c1	0	.	10µM*	14µM*	.	.
Cc1ccc2nc(N(CCCN(C)C)C(=O)COc3ccc(Cl)cc3)sc2c1	25	.	-29%	30%	?	.
COc1ccc2c(-c3ccccc3)cc(SC(C)C(N)=O)nc2c1 (centres undefined)	1	.	-5%[57.1 µM]	39%	13µM*	-2%
COC(=O)c1cc(=O)n(Cc2ccc(OC)c(OC)c2)c(=Nc2ccc(F)cc2)s1	0	.	?	-11%	?	15%
O=c1c(CCc2ccccc2)nc2cnc(Nc3ccccc3)nc2n1Cc1cccs1	.	.	.	.	-3%[12.7 µM]	.
COc1ccc(C2CC2/C(=N/O)c2ccccc2)cc1 (centres undefined)	?	-17%	14µM*	?	20%	-3%
N#Cc1c(-n2cccc2)cccc1-n1cccc1	.	-11%	?	-35%	?	50µM*
CCOC(=O)c1c(-c2ccc(C)o2)csc1NC(=O)CN1CCOCC1	3	.	?	-7%	50µM*	?
COc1ccc(-n2c(=O)c3c4c(sc3n3c(SC(C)C)nnc23)COC(C(C)C)C4)cc1 (centres undefined)	.	.	-3%	53%	-52%[59 µM]	-5%
O=C(Cc1cccs1)NC(Cc1c[nH]c2ccccc12)C(=O)O (centres undefined)	-2	.	22µM*	2%	56µM*	-18%
COc1ccc(CNc2nc(-c3ccco3)nn2S(=O)(=O)c2ccc(Cl)cc2)cc1OC	.	.	?	-5%	?	?
Cn1c(CN2CCOCC2)nc2cc(NC(=O)COc3ccccc3)ccc21	8	5%	56µM*	-19%	-2%	-14%
COc1ccccc1NC(=O)C1=C(C)NC2=C(C(=O)CC(c3ccc(OC)c(OC)c3)C2)C1c1coc2ccccc2c1=O (centres undefined)	10	-5%	3%	24%	45µM*	-34%
COC(=O)c1ccccc1NC(=O)CC(NCc1ccccc1)C(=O)O (centres undefined)	.	.	28µM*	21%	.	.
CCOC(=O)N1C(=O)[C@@](CC)(c2ccccc2)N1C(=O)OCC	-22	11%	1%	58%	.	-1%
CC1=NN(c2ccccc2)C(=O)/C1=C\c1cc(C)n(C)c1C	2	?	-24%	-17%	?	?
C/C(=N\Nc1ccc([N+](=O)[O-])cc1[N+](=O)[O-])c1ccc(-n2nncc2C(C)(C)C)cc1	-13	-12%	?	?	7.1µM*	?
Cc1cccc2sc(N(CCN(C)C)C(=O)c3cc(Cl)sc3Cl)nc12	11	-9%	?	-13%	45µM*	?
COc1ccccc1-c1cc2nc(C)c(CCC(=O)Nc3ccc(Br)c(C)c3)c(C)n2n1	.	.	-14%	23%	-7%[59 µM]	0%
Cc1ccc(NC(=O)COC(=O)COc2ccc(Cl)cc2C)c([N+](=O)[O-])c1	13	-21%	?	-25%	28µM*	?
CCc1[nH]c(=O)c(C#N)c2c1CCCC2	1	.	7%	0%	-34%[2.33 µM]	17%
CCCNC(=O)CN1C(=O)c2cccnc2Sc2ccccc21	.	.	-21%	?	-6%[59 µM]	-1%
COc1ccc(OC)c(NC(=O)CC2SC(=Nc3ccc(F)cc3)N(CCC3=CCCCC3)C2=O)c1 (centres undefined)	2	-14%	-24%	5%	50µM*	?
CCN(C(=S)NC(=O)CCc1ccccc1)c1ccccc1	-19	13%	?	-3%	8.9µM*	-5%
CC(C)CN(C(=O)CSc1nnc2ccccn12)c1c(N)n(CC(C)C)c(=O)[nH]c1=O	-1	.	-6%	10%	45µM*	-2%
SMILES	PI5P4K alpha inh	L3MBTL1 inh	JMJD2A Tudor	HP1b binding inh	G9a block	BAZ2B inh
CC(=O)N(C1=C(Cl)C(=O)c2ccccc2C1=O)C1CCCCC1	-87*	?	1.6µM*	7.9µM*	.	22µM*
O=C(CNc1cccc2ccccc12)N/N=C/C=C/c1ccco1	2	?	-25%	6%	20µM*	-37%
COc1ccc(C(=O)C(=NNc2ccccc2)c2ccc(OC)cc2)cc1	5	.	45µM*	?	.	.
Cc1cccc(C)c1OCCCCn1c(C2CC(=O)N(c3ccc(F)cc3)C2)nc2ccccc21 (centres undefined)	.	.	?	16%	14µM*	-15%
Cn1cccc1CC(=O)N/N=C/c1cccc([N+](=O)[O-])c1	-13	-14%	?	-22%	?	?
COCCNC(=O)CN1CCN(C(c2ccccc2)c2ccccc2)CC1	.	-3%	8.9µM*	?	14µM*	?
CC1(C)Cc2c(C#N)c(N3CCN(C(=O)c4ccccc4)CC3)nc(-c3ccco3)c2CS1	?	?	-34%	-1%	14µM*	50µM*
CCOC(=O)C1CCC(CN(Cc2ccc(Cl)cc2)S(=O)(=O)c2cccc(Cl)c2C)CC1 (centres undefined)	.	.	-5%	50%	22%[59 µM]	16%
Cc1ccc(CNCC(=O)Nc2cccc(S(=O)(=O)NC3=NCCCCC3)c2)cc1	0	5%	7.9µM*	?	40µM*	?
COc1ccccc1-c1ocnc1C(=O)Nc1ccc(N2CCOCC2)cc1N1CCOCC1	-1	.	?	-13%	50µM*	-15%
O=C(O)/C=C\C(=O)NNC(=O)c1cc(-c2ccccc2)n[nH]1	?	-17%	25µM*	20%	.	28µM*
Cc1ccc(C(=O)Nc2nnc(-c3ccncc3)o2)cc1	-4	?	-14%	50%	2%	56µM*
O=C(CCCN1C(=O)/C(=C/c2cccs2)SC1=S)NNC(=O)c1cccnc1	-10	.	-33%	14%	7%[59 µM]	?
CC(=O)c1ccc(NC(=O)CSc2cn(CC(=O)N(C(C)C)C(C)C)c3ccccc23)cc1	.	.	-8%	19%	-7%[59 µM]	?
Cn1nnnc1Sc1ncnc2scc(-c3ccc(C(=O)OC(C)(C)C)cc3)c12	.	.	-26%	.	.	.
